PubChem BioAssay (NCI)
Compounds without any hit were thinned out: in the full panel of roughly 83,000, 20% have a hit.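 Assay: single dose, 48 h. Readout: percent growth (0 = no net growth; negative = cell death). Active: <10.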 Calls of active or inactive are those of the source.

Legend:
Assay in all cases: NCI-60 one-dose screen, 48 h (100 = growth as untreated, 0 = no growth, -100 = all killed)
Conditions in all cases: 10 µM
SK-MEL-2 melanoma = tested on: SK-MEL-2 melanoma
EKVX NSCLC = tested on: EKVX NSCLC
UO-31 renal = tested on: UO-31 renal
TK-10 renal = tested on: TK-10 renal
ACHN renal = tested on: ACHN renal
CAKI-1 renal = tested on: CAKI-1 renal
A498 renal = tested on: A498 renal
CCRF-CEM leukemia = tested on: CCRF-CEM leukemia
MOLT-4 leukemia = tested on: MOLT-4 leukemia
SR leukemia = tested on: SR leukemia
RPMI-8226 leukemia = tested on: RPMI-8226 leukemia
OVCAR-8 ovarian = tested on: OVCAR-8 ovarian
OVCAR-5 ovarian = tested on: OVCAR-5 ovarian
OVCAR-4 ovarian = tested on: OVCAR-4 ovarian
SK-OV-3 ovarian = tested on: SK-OV-3 ovarian
IGROV1 ovarian = tested on: IGROV1 ovarian
OVCAR-3 ovarian = tested on: OVCAR-3 ovarian
HS 578T breast = tested on: HS 578T breast
NCI/ADR-RES ovarian = tested on: NCI/ADR-RES ovarian
SN12C renal = tested on: SN12C renal

Measured: growth

CC(CNC(Cc1ccccc1)c1ccccc1)NC(Cc1ccccc1)c1ccccc1 (stereo not drawn)
inactive: SK-MEL-2 melanoma 73.3% | EKVX NSCLC 26.8% | UO-31 renal 37.6% | TK-10 renal 60.6% | ACHN renal 47.7% | CAKI-1 renal 15.6% | A498 renal 74.5% | CCRF-CEM leukemia 35.2% | MOLT-4 leukemia 14.9% | OVCAR-8 ovarian 49.5% | OVCAR-5 ovarian 46.3% | OVCAR-4 ovarian 31.7% | SK-OV-3 ovarian 81.7% | IGROV1 ovarian 39% | OVCAR-3 ovarian 47.3% | HS 578T breast 75.2% | NCI/ADR-RES ovarian 50%
active: SR leukemia -19.7% | RPMI-8226 leukemia -34.6%

O=C(c1ccccc1)C(Nc1ccccc1)c1ccccc1 (stereo not drawn)
inactive: SK-MEL-2 melanoma 90.9% | EKVX NSCLC 86.2% | UO-31 renal 66.9% | TK-10 renal 93.6% | ACHN renal 89.2% | CAKI-1 renal 87.3% | A498 renal 94.6% | CCRF-CEM leukemia 94.1% | MOLT-4 leukemia 90.8% | SR leukemia 96.2% | RPMI-8226 leukemia 84.8% | OVCAR-8 ovarian 87% | OVCAR-5 ovarian 93.3% | OVCAR-4 ovarian 92.3% | SK-OV-3 ovarian 96.9% | IGROV1 ovarian 75.9% | OVCAR-3 ovarian 97.1% | HS 578T breast 95.1% | NCI/ADR-RES ovarian 93.1%

CCOC(=O)c1c(C(F)(F)F)n([O-])c2ccc(OC)cc2[n+]1=O
inactive: SK-MEL-2 melanoma 46.4% | SN12C renal 22.6% | TK-10 renal 49.8% | ACHN renal 32.1% | A498 renal 50.8% | OVCAR-8 ovarian 23.8% | OVCAR-5 ovarian 60.8% | OVCAR-4 ovarian 30.5% | SK-OV-3 ovarian 23.8% | IGROV1 ovarian 24.2% | OVCAR-3 ovarian 32.9% | HS 578T breast 41.1% | NCI/ADR-RES ovarian 31.3%
active: EKVX NSCLC 9.51% | CCRF-CEM leukemia 5.58% | MOLT-4 leukemia 5.77% | SR leukemia -13.3% | RPMI-8226 leukemia -34.8%

CN(C1c2ccccc2Oc2ccccc21)S(=O)(=O)c1cc(Cl)ccc1Cl
inactive: SK-MEL-2 melanoma 42.9% | EKVX NSCLC 57.7% | UO-31 renal 49.5% | TK-10 renal 69% | ACHN renal 53.4% | CAKI-1 renal 54.2% | A498 renal 20.9% | CCRF-CEM leukemia 42.7% | MOLT-4 leukemia 43.3% | SR leukemia 12.8% | RPMI-8226 leukemia 67.3% | OVCAR-8 ovarian 65.8% | OVCAR-5 ovarian 84.4% | OVCAR-4 ovarian 69.2% | SK-OV-3 ovarian 54.5% | IGROV1 ovarian 53.8% | OVCAR-3 ovarian 19.4% | HS 578T breast 76.2% | NCI/ADR-RES ovarian 51.9%

N#Cc1ccc(-n2cnc(NC(=O)[C@H]3CCN(C#N)C3)c2)cc1
active: SK-MEL-2 melanoma -31.7% | A498 renal -18.4% | MOLT-4 leukemia 9.28% | SR leukemia 6.48%
inactive: EKVX NSCLC 20.4% | UO-31 renal 18.6% | TK-10 renal 21.1% | ACHN renal 11.8% | CAKI-1 renal 34.9% | CCRF-CEM leukemia 12.3% | RPMI-8226 leukemia 16.2% | OVCAR-8 ovarian 15.5% | OVCAR-5 ovarian 23.8% | OVCAR-4 ovarian 28.9% | SK-OV-3 ovarian 62.5% | IGROV1 ovarian 20.8% | OVCAR-3 ovarian 11.4% | HS 578T breast 19.2% | NCI/ADR-RES ovarian 36.6%

CCN(CC)CCOC(=O)c1ccc(N=Nc2ccc(O)c(OC)c2)cc1
inactive: SK-MEL-2 melanoma 87.8% | EKVX NSCLC 99.2% | UO-31 renal 87.8% | TK-10 renal 87.2% | ACHN renal 105% | CAKI-1 renal 97.4% | A498 renal 80.8% | CCRF-CEM leukemia 99.5% | MOLT-4 leukemia 93.8% | SR leukemia 84.8% | RPMI-8226 leukemia 99.7% | OVCAR-8 ovarian 95.1% | OVCAR-5 ovarian 95.4% | OVCAR-4 ovarian 111% | SK-OV-3 ovarian 105% | IGROV1 ovarian 104% | OVCAR-3 ovarian 98.6% | HS 578T breast 98.7% | NCI/ADR-RES ovarian 101%
